Where “and” joins values, the source holds several entries; their conditions need not be identical. Equal entries are not always repeated. A structure can be active in one record and inactive in another. Calls of active or inactive are those of the source. Rule for the calls: active = hit-call score of the fitted dose curve at least 0.9, where 1 is the maximum; inactive = score below 0.9.

What is called AC50 is the midpoint of the concentration-response curve, whichever way the signal moves.

A short description of test [1]: ATG_CRE_CIS: Attagene CIS-FACTORIAL HepG2 Assay for human cAMP Responsive Element (CRE) binding protein 3 (AID 2282926). To be noted: HepG2 CRE cis-reporter, Attagene multiplexed mRNA; actives raise or lower the signal. The gist of the method: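 We dosed HepG2 cells bearing multiple cis-promoter reporter units for 24 h and measured reporter mRNA by RT-PCR with capillary electrophoresis detection. Bidirectional concentration-response fitting used DMSO as negative control.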

Test [2] has as its target CCAAT/enhancer-binding protein beta (Homo sapiens) (UniProt P17676). Briefly: ATG_C_EBP_CIS: Attagene CIS-FACTORIAL HepG2 Assay for human CCAAT/Enhancer Binding Protein (C/EBP) beta (AID 2282927). To be noted: HepG2 Attagene cis-factorial transcription factor reporter; actives raise or lower the signal. The gist of the method:
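HepG2 transiently transfected with multiplexed reporter units under cis-regulatory promoters reporting endogenous C/EBPb activity. After 24 h exposure, reporter mRNA assayed by RT-PCR, fluorescent labelling, HpaI digestion and capillary electrophoresis; bidirectional fitting versus DMSO.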

A short description of test [3]: ATG_CMV_CIS: Attagene CIS-FACTORIAL HepG2 Assay for human CMV (Internal Marker) (AID 2282928).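 Note: endpoint acts as a background internal control marker rather than a target.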 To be noted: HepG2 CMV promoter reporter, transcription factor profiling; actives raise or lower the signal. The gist of the method: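 CMV internal-marker background readout in transiently transfected HepG2 cells bearing cis-regulated reporter units. Reporter mRNA is measured 24 h after dosing by RT-PCR and capillary electrophoresis, with bidirectional fitting against DMSO.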

Test [4] is described as follows: ATG_DR4_LXR_CIS: Attagene CIS-FACTORIAL HepG2 Assay for human Liver X Receptor (LXR), DR4 submotif (AID 2282929). To be noted: HepG2 Attagene DR4 cis-reporter, mRNA transcription; actives raise or lower the signal. In a few lines:
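Cells were transfected with multiple reporter transcription units, exposed to chemicals for 24 hours, then lysed for RNA. Reporter mRNA induction was measured by RT-PCR with capillary electrophoresis detection and fitted in both directions relative to DMSO.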

The target of test [5] is Aryl hydrocarbon receptor (Homo sapiens) (UniProt P35869). Briefly: ATG_Ahr_CIS: Attagene CIS-FACTORIAL HepG2 Assay for human Aryl Hydrocarbon Receptor (Ahr) (AID 2282930). To be noted: HepG2 AhR cis-factorial reporter transcription; actives raise or lower the signal. In a few lines: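 HepG2 cells transiently transfected with cis-element-driven multiplexed reporter units; endogenous AhR activity read as reporter mRNA 24 h after dosing, via RT-PCR, 6-FAM labelling, HpaI digestion and capillary electrophoresis. Bidirectional fit relative to DMSO.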
Sequence of Aryl hydrocarbon receptor (Homo sapiens) (P35869 whole entry, looked up): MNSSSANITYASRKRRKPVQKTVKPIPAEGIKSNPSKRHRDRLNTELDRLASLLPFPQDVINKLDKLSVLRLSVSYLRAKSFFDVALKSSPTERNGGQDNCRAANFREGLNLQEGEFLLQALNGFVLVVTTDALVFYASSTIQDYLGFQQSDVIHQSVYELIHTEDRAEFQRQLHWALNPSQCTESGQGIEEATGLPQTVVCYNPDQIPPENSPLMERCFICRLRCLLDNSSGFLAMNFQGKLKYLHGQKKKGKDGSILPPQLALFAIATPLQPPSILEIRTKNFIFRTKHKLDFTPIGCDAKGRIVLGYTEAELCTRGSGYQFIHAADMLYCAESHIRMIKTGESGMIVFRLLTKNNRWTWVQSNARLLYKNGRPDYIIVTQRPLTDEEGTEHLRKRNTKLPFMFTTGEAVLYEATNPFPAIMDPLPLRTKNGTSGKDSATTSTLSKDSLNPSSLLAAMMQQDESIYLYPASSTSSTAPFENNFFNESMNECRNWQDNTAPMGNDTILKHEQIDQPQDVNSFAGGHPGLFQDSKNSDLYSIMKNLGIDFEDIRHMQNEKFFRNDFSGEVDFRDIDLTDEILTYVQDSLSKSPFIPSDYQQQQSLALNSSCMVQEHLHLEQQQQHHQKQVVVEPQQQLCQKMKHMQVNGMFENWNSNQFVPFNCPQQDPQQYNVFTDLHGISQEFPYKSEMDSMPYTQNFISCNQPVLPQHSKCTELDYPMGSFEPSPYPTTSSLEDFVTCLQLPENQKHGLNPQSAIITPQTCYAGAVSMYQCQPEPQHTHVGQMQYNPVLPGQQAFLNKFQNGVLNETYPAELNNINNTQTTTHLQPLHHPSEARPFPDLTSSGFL

The nature of test [6]: ATG_AP_1_CIS: Attagene CIS-FACTORIAL HepG2 Assay for human Activator Protein 1 (AP-1) (AID 2282931). To be noted: HepG2 Attagene cis-factorial AP-1 reporter mRNA; actives raise or lower the signal. In a few lines: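 Endogenous transcription-factor activity in human HepG2 liver cells is read through a cis-promoter reporter transcript, sampled 24 h after dosing. Detection uses RT-PCR with capillary electrophoresis; values come from bidirectional fitting relative to DMSO.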

A short description of test [7]: ATG_AP_2_CIS: Attagene CIS-FACTORIAL HepG2 Assay for human Activator Protein 2 (AP-2) (AID 2282932). To be noted: HepG2 AP-2 cis-reporter, Attagene transcription factor profiling; actives raise or lower the signal. In a few lines: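 Multiplexed mRNA reporter assay in HepG2: cis-regulated units report endogenous factor activity after 24 h treatment. Fluorescence from capillary electrophoresis of RT-PCR products gives the signal, with DMSO as baseline.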

Test [8] can be described thus: ATG_BRE_CIS: Attagene CIS-FACTORIAL HepG2 Assay for human Bone Morphogenetic Protein (BMP) Response Element (BRE) (AID 2282933). To be noted: HepG2 BMP response element reporter, Attagene transcription factor profiling; actives raise or lower the signal. In a few lines: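 HepG2 cells transiently transfected with multiplexed cis-element reporter units were dosed with chemical for 24 h. Reporter mRNA was measured by RT-PCR with fluorescent labelling, HpaI digestion and capillary electrophoresis; bidirectional fitting relative to DMSO.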

Test [9] deals with Retinoic acid receptor alpha (Homo sapiens) (UniProt P10276). Briefly: ATG_DR5_RAR_CIS: Attagene CIS-FACTORIAL HepG2 Assay for human Retinoic Acid Receptor Alpha (RARE), DR5 submotif (AID 2282934).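 For AC50: reporter responds to endogenous RAR alpha beta and gamma in HepG2 not RARA alone.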 To be noted: HepG2 Attagene cis-factorial RARE DR5 reporter, mRNA; actives raise or lower the signal. In a few lines: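 HepG2 cells transiently transfected with multiplexed reporter units; DR5 cis-element drives reporter through endogenous transcription factors. After 24 h dosing, reporter mRNA quantified by RT-PCR, fluorescent labeling, HpaI digestion and capillary electrophoresis; bidirectional fitting versus DMSO.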
Sequence of Retinoic acid receptor alpha (Homo sapiens) (P10276 whole entry, looked up): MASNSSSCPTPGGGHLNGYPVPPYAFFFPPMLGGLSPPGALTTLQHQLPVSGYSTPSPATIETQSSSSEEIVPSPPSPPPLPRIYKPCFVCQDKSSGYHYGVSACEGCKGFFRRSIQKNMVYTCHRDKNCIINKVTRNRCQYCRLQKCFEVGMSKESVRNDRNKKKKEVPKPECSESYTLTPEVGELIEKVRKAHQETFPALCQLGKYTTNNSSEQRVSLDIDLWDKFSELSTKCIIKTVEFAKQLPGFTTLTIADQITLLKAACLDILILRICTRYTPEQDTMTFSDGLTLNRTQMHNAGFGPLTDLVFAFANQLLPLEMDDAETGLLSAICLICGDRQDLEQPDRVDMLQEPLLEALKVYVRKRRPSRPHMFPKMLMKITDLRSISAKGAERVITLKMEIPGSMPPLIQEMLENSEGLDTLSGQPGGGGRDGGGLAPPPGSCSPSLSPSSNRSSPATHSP

A short description of test [10]: ATG_E_Box_CIS: Attagene CIS-FACTORIAL HepG2 Assay for human Enhancer Box (E-box) (AID 2282936). To be noted: HepG2 E-box cis-reporter transcription, actives raise or lower the signal. In a few lines:
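First, HepG2 cells receive multiple cis-regulated reporter constructs by transient transfection. Next, chemicals are applied for 24 h. Finally, reporter mRNA is quantified via RT-PCR and capillary electrophoresis, with DMSO as baseline.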

The nature of test [11]: ATG_M_61_CIS: Attagene CIS-FACTORIAL HepG2 Assay for M61 Transcription Factor (Internal Marker) (AID 2282937). To be noted: HepG2 Attagene CIS-FACTORIAL M61 internal marker reporter; actives raise or lower the signal. In a few lines: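 Cells were transfected with reporter units under cis-regulatory promoters, treated with chemicals for 24 h, then lysed for RNA. Reporter transcripts were quantified by RT-PCR and capillary electrophoresis, and activity was fitted bidirectionally against DMSO.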

A short description of test [12]: ATG_EGR_CIS: Attagene CIS-FACTORIAL HepG2 Assay for human Early Growth Response 1 (EGR1) (AID 2282938). To be noted: HepG2 Attagene CIS-FACTORIAL EGR reporter mRNA; actives raise or lower the signal. In a few lines: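 Endogenous TF activity in HepG2 liver cells was gauged through cis-promoter reporter constructs transiently transfected. After 24 h dosing, reporter mRNA was quantified by RT-PCR and capillary electrophoresis, and curves fitted in both directions versus DMSO.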

Test [13] is described as follows: ATG_M_19_CIS: Attagene CIS-FACTORIAL HepG2 Assay for M19 Transcription Factor (Internal Marker) (AID 2282939). To be noted: HepG2 Attagene CIS-FACTORIAL M19 internal marker reporter; actives raise or lower the signal. In a few lines:
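HepG2 cells transiently transfected with cis-regulated multiple reporter transcription units were dosed for 24 h; reporter mRNA was quantified by RT-PCR, 6-FAM primer-extension labelling, HpaI digestion and capillary electrophoresis, with bidirectional fitting against DMSO baseline.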

The nature of test [14]: ATG_ERE_CIS: Attagene CIS-FACTORIAL HepG2 Assay for Estrogen Response Element (ERE) (AID 2282940). To be noted: HepG2 ERE cis-reporter, Attagene RNA transcript; actives raise or lower the signal. The gist of the method:
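HepG2 cells transiently transfected with cis-promoter-driven multiplexed reporter transcription units report endogenous TF activity. After 24 h compound exposure, reporter mRNA is quantified by RT-PCR with capillary electrophoresis fluorescence; bidirectional fitting versus DMSO baseline.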

Test [15] in a line: ATG_Ets_CIS: Attagene CIS-FACTORIAL HepG2 Assay for human Erythroblast Transformation Specific (ETS) (AID 2282941). To be noted: HepG2 ETS cis-reporter transcription, actives raise or lower the signal. The gist of the method:
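HepG2 cells transfected with multiple cis-regulated reporter units measuring endogenous ETS-driven transcription, 24 h after dosing. Reporter mRNA quantified by RT-PCR with capillary electrophoresis; bidirectional fit relative to DMSO.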

The target in test [16] is Hepatocyte nuclear factor 3-beta (Homo sapiens) (UniProt Q9Y261). Briefly: ATG_FoxA2_CIS: Attagene CIS-FACTORIAL HepG2 Assay for human Forkhead box A2 (FOXA2) (AID 2282942). To be noted: HepG2 cis-reporter transcription factor activity, 24 h; actives raise or lower the signal. In a few lines:
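Endogenous transcription factor activity was read in HepG2 cells carrying transiently transfected cis-promoter reporter units. After 24 h dosing, reporter mRNA was quantified by RT-PCR and capillary electrophoresis, and values fitted bidirectionally versus DMSO.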

Test [17] can be described thus: ATG_FoxO_CIS: Attagene CIS-FACTORIAL HepG2 Assay for human Forkhead box O (FoxO) (AID 2282943). To be noted: HepG2 Attagene cis-reporter, FoxO element, mRNA; actives raise or lower the signal. In a few lines: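 HepG2 cells transiently transfected with cis-element-driven reporter units report endogenous FoxO activity. After 24 h chemical exposure, reporter mRNA quantified by RT-PCR, fluorescent labeling, HpaI digestion and capillary electrophoresis; bidirectional fit versus DMSO.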

Test [18] in a line: ATG_GATA_CIS: Attagene CIS-FACTORIAL HepG2 Assay for human GATA Binding Protein (AID 2282944). To be noted: HepG2 GATA cis-element reporter, Attagene multiplex mRNA; actives raise or lower the signal. The gist of the method:
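HepG2 cells transiently transfected with multiplexed cis-element reporter units reflecting endogenous transcription factor activity; reporter mRNA measured after 24 h dosing by RT-PCR, 6-FAM labeling, HpaI digestion and capillary electrophoresis. Bidirectional fitting versus DMSO baseline.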

A short description of test [19]: ATG_GLI_CIS: Attagene CIS-FACTORIAL HepG2 Assay for human Zinc Finger Protein GLI1 (AID 2282945). To be noted: HepG2, Attagene cis-factorial reporter mRNA, GLI element; actives raise or lower the signal. The gist of the method: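 Transiently transfected HepG2 cells report endogenous transcription factor activity via cis-element-driven reporter units. After 24 h compound exposure, reporter mRNA was measured by RT-PCR with capillary electrophoresis; bidirectional fitting against DMSO baseline.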

Test [20] has as its target Transcription factor E2F1 (Homo sapiens) (UniProt Q01094). As to the kind of experiment: ATG_E2F_CIS: Attagene CIS-FACTORIAL HepG2 Assay for human E2F Transcription Factor 1 (AID 2282935). To be noted: HepG2 Attagene cis-reporter, E2F reporter RNA transcripts; actives raise or lower the signal. In a few lines:
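Measures reporter transcript levels via RT-PCR with capillary electrophoresis detection in HepG2 cells harboring cis-regulated reporter units; 24 h post-dose; bidirectional curve fitting with DMSO as baseline.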

Sequence of Hepatocyte nuclear factor 3-beta (Homo sapiens) (Q9Y261 whole entry, looked up): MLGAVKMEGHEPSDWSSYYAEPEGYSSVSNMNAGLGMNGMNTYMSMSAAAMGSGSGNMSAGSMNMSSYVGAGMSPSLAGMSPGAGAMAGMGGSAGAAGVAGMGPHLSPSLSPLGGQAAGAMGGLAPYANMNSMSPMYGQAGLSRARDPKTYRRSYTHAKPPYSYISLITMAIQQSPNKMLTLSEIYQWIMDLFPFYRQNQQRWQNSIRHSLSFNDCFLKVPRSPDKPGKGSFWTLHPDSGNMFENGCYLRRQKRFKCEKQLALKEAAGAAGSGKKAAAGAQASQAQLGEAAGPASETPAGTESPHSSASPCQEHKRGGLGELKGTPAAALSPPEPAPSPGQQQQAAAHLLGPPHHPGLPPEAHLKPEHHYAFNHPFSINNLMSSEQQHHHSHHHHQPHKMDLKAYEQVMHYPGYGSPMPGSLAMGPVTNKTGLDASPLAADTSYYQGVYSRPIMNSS
Sequence of Transcription factor E2F1 (Homo sapiens) (Q01094 whole entry, looked up): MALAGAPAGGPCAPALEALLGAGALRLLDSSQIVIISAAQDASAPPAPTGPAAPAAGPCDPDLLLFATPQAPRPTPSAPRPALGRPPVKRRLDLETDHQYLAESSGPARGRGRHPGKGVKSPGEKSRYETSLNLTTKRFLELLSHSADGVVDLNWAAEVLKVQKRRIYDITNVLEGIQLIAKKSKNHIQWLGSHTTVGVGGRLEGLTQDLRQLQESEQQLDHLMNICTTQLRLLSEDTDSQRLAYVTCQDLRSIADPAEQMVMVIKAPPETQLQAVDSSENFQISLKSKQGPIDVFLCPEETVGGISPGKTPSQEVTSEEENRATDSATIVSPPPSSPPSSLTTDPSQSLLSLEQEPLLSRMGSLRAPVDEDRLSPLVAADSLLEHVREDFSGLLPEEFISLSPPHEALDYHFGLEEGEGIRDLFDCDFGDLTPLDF
Sequence of CCAAT/enhancer-binding protein beta (Homo sapiens) (P17676 whole entry, looked up): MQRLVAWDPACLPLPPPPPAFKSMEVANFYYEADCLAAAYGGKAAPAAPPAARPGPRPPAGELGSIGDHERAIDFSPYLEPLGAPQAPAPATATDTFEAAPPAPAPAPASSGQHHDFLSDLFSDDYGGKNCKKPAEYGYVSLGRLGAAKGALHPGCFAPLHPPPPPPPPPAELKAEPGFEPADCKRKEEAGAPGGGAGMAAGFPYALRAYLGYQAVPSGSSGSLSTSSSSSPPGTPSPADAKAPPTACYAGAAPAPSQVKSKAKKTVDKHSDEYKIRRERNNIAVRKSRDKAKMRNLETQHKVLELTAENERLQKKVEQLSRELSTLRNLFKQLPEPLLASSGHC

Consider `NC(=O)N(O)[C@@H]1COc2cc(OCc3ccccc3)ccc21`, for which the molecule was classed as inactive in test [1], in test [2], in test [3], in [4], in test [5] and in [6]. The outcome in test [7], in [8], in test [10], in test [11], in [12] and in test [13] was inactive. Moreover, the result in test [14], in test [15], in test [16], in test [17], in test [18] and in [19] was inactive. Also, the AC50 in test [9] was 0.406 µM (active).
As to `COS(C)(=O)=O`, the molecule was called inactive in test [1], in test [2], in test [3], in test [4], in test [6] and in test [7]. Further, the call in test [8], in [20], in [10], in test [11], in [12] and in [13] was inactive. Moreover, the molecule was classed as inactive in [14], in [15], in test [16], in test [17], in test [18] and in test [19]. In addition, the AC50 in [5] was 22.1 µM (active).
Consider `O=C(O)CO`, for which the call in test [1], in [2], in test [3], in [4], in [5] and in test [6] was inactive. Also, the molecule was called inactive in [7], in test [8], in test [9], in test [20], in [10] and in [11]. The call in test [13], in test [14], in test [15], in [16], in test [17] and in [18] was inactive. Further, in test [19], the molecule was classed as inactive.
Turning to `Nc1ccn([C@@H]2O[C@H](CO)[C@@H](O)[C@@H]2O)c(=O)n1`, the result in test [1], in [2], in test [3], in test [4], in [5] and in test [6] was inactive. Further, the molecule was classed as inactive in [7], in test [8], in test [9], in test [20], in test [10] and in test [11]. In addition, the molecule was classed as inactive in [12], in test [13], in [15], in test [16], in test [17] and in test [18]. Also, the call in test [19] was inactive. In addition, in test [14], the AC50 was 6.66 µM (active).
On to `OC(O)(C(F)C(O)(O)C(F)(F)F)C(F)(F)F`, for which the molecule was called inactive in test [1], in [5], in test [6], in test [8], in test [9] and in test [10]. In addition, the molecule was called inactive in test [11], in [13], in test [14], in test [15], in test [16] and in [17]. The call in [18] and in [19] was inactive. For the same molecule, the AC50 was 78.9 µM (active) and 82.9 µM (active) in test [2]; 9 µM (active) and 6.13 µM (active) in test [3]; 37.9 µM (active) and 4.59 µM (active) in [4]; 71 µM (active) and 18.9 µM (active) in test [7]; 6.79 µM (active) in test [8]; 150 µM (active) in test [14].
For the molecule `CCc1ccc(O)c(C(C)(C)C)c1`, the result in test [1], in test [2], in [4], in [5], in test [7] and in test [8] was inactive. Moreover, the outcome in [20], in test [10], in test [11], in test [12], in test [13] and in [14] was inactive. For the same molecule, the call in test [15], in test [16], in test [17], in [18] and in [19] was inactive. For the same molecule, the AC50 in [3] was 43 µM (active); in test [6] it was 43.7 µM (active).

Source of the values: PubChem BioAssay (EPA / NIEHS).
